# Laboratory results published in PubChem BioAssay AID598 (SRMLSC, 2007).
# Out of some 85,000 compounds screened, about 5,100 (6%) were called active. The list comes from a sample in which actives are over-represented; it also holds similar structures and randomly drawn compounds. Unmarked numbers belong to inactive results.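 How the source made its calls: active means viability at or below 40%; inactive means viability above 40%.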
# Assay: H69AR cell viability reduction – human, 86K library, primary screen (AID 598);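 further: multidrug resistant small cell line overexpressing MRP-1 efflux transporter; 100% = mean luminescence of untreated control wells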
# Details: H69AR lung tumor viability, ATP luminescence, 72 h; at 10 µM; active compounds read low
row,Compound,viability
1,Cc1coc2c(O)cc3c(c12)OC1(N2CCCCC2)C(=O)NCCCC31 (centres undefined),1.27% (active)
2,CCOC(=O)c1c(C)[nH]c(C(=O)COc2ccc3c(c2)OCO3)c1C,81.1%
3,Cc1ccc(SC(=O)COc2ccc(C)c(C)c2)cc1,16.4% (active)
4,O=C(NCCCn1ccnc1)Nc1ccc(Cl)cc1Cl,93.2%
5,Cn1c(C(=O)NCCCN2CCN(c3cccc(Cl)c3)CC2)cc2c(=O)n(C)c3ccccc3c21,1.66% (active)
6,Cc1cc(NC(=O)Cn2nc(C(F)(F)F)c3c2CCCC3)no1,35.8% (active)
7,Cc1cccc(Nc2ccccc2C(=O)NCc2ccco2)c1C,15.7% (active)
8,COc1ccccc1N=C(C)C1=C(O)COC1=O,92.4%
9,C/C(=C\C(=O)c1cccnc1)Nc1ccc(C)c(C)c1,93.1%
10,Cc1ccc(/C=N/NC(=O)Cn2nc(C)c(Br)c2C)o1,102%
11,CCOC(=O)c1c(NC(C)=O)sc2c(O)c(Br)ccc12,94.9%
12,COC(=O)CSC1=C(C#N)C(c2ccccc2OC)C(C(=O)OC)C(=O)N1 (centres undefined),94.8%
13,CN(C)S(=O)(=O)c1cccc(C(=O)Nc2cccnc2)c1,89.9%
14,COc1ccc(-n2nnnc2SCC(=O)Nc2ccccc2)cc1,103%
15,Cc1ccc(S(=O)(=O)NCCSC(C)(C)C)cc1,106%
16,CCN1C(=O)/C(=C2\SC(N3CCCCC3)=NC2=O)c2ccccc21,67.4%
17,COC(=O)C1=C(Nc2ccc(OC)cc2)C=C(C)C(C(=O)OC)C1c1ccc(C)cc1 (centres undefined),55.6%
18,CCOC(=O)/C(C#N)=C\c1c(C)cc(C)c(COC(C)=O)c1C,95.1%
19,CC(C)CNC(=O)CC(c1ccccc1)c1c(O)ccc2ccccc12 (centres undefined),92.8%
20,Cc1nnc(SCC(=O)N2CCc3ccccc3C2)s1,85.3%
21,O=C(CN(c1ccccc1)S(=O)(=O)c1ccc(Cl)cc1)Nc1ccccc1C(=O)N1CCCC1,84.3%
22,Cc1ccc(C)c(N2C(=O)CS/C2=N\NC(=O)c2ccccc2Cl)c1,101%
23,Cn1c(SCC(=O)C(C)(C)C)nnc1-c1ccccn1,98.3%
24,CC(=O)c1cccc(NC(=O)Nc2ccc(C)cc2)c1,95.3%

row,Compound,viability
1,Cc1ccc(-c2cc(C(=O)NCC3CCCO3)c3ccccc3n2)o1 (centres undefined),87.9%
2,COc1ccc(S(=O)(=O)N/N=C\c2ccc(OC)c(COc3ccc(C)cc3[N+](=O)[O-])c2)cc1,29.6% (active)
3,Cc1ccc(S(=O)(=O)C2(S(=O)(=O)c3ccc(C)cc3)CCCC2)cc1,18.3% (active)
4,CC1(C)CCCC2=C1CC1C(=O)N(c3ccccc3)C(=O)C1C2 (centres undefined),84%
5,Cn1nc(-c2ccc(Cl)cc2)c2cc(C(=O)NCc3ccco3)sc21,68.1%
6,O=C(/C=C/c1ccc(Cl)cc1Cl)c1cccnc1,0.85% (active)
7,Cc1nn(CC(=O)Nc2ccc3c(c2)nc(CN2CCCCC2)n3C)c(=O)c2ccccc12,104%
8,O=C(Nc1cc2ccccc2oc1=O)C1CCCCC1,98.1%
9,COc1ccc(C2CC(c3cccs3)=Nc3ccccc3S2)cc1OC (centres undefined),20.8% (active)
10,CCOc1ccc2[nH]c(=O)c(CN(Cc3nnnn3CCc3ccccc3)CC3CCCO3)cc2c1 (centres undefined),85.5%
11,CCOc1cccc(-c2nnc3sc(COc4ccc(OC)cc4)nn23)c1,51.3%
12,COc1ccc(N2CCN(C(=O)CCc3nc(-c4ccc(C)cc4)no3)CC2)cc1,98.4%
13,CC(C)(C)c1ccc(OC2=CS(=O)(=O)c3ccccc32)cc1,88%
14,CSc1ncccc1C(=O)OCC(=O)N1CCOCC1,96%
15,COc1ccc(C(=O)NN(C)c2nc(-c3ccccc3)cc(C)c2S(C)(=O)=O)cc1,85%
16,Cc1ccc(Cn2ccc(NC(=O)c3cc(C(C)C)on3)n2)cc1,95%
17,COc1ccc(NC(=O)CCN2CCCC2)c(OC)c1,94.6%
18,Cn1c(=O)c2c(nc(N3CCCCCC3)n2CC(O)COc2ccc(Cl)cc2)n(C)c1=O (centres undefined),28.2% (active)
19,CC(C)n1c(-c2cccs2)nc2ccccc21,89.8%
20,CN(C)c1ccnc2sc3c(=O)n(-c4ccc(Cl)cc4)cnc3c12,80.8%
21,CC(C)C[C@@H](N)c1nnc(SCC(=O)c2ccc(Cl)cc2)o1,86.9%
22,CCN(CC)CCCNC(=O)CCc1ccccc1,97.4%
23,Cc1cccc(NC(=O)N(Cc2cc3cc(C)cc(C)c3[nH]c2=O)CC2COCCO2)c1 (centres undefined),47%
24,Cn1c(=O)c2c(SCC(=O)N3CCOCC3)nc(C3CC3)nc2n(C)c1=O,81.8%

row,Compound,viability
1,Cc1cc(N2CCN(S(=O)(=O)c3ccc(C)c(C)c3)CC2)c2ccccc2n1,66.8%
2,Clc1ccc(COn2c(-c3ccc(Cl)cc3Cl)nc3ncccc32)cc1,56.5%
3,Cc1cccc(NC(=O)Nc2cccc(Oc3c(F)c(F)c(F)c(F)c3F)c2)c1,8.13% (active)
4,Cc1cccc(NC(=O)CSc2nnc(NC(=O)CN3CCOCC3)s2)c1,79.3%
5,COc1ccc(-c2n[nH]c(C)c2-c2ccc(OC)c(OC)c2)c(O)c1,14.9% (active)
6,Cc1nnc(NCCO)c2ccccc12,89.8%
7,CC(Sc1nc2ccccc2c(=O)n1Cc1ccco1)C(=O)c1ccccc1 (centres undefined),77.2%
8,CC(C)(C)c1ccc(C(=O)NCC(=O)OCN2C(=O)c3ccccc3C2=O)cc1,104%
9,CCC/C(O)=C1\C(=O)CC(C)(C)CC1=Nc1ccccc1OC,28.2% (active)
10,COC(=O)c1ccc(NC(=O)C23CC4CC(C2)CC(n2cnc(Cl)n2)(C4)C3)cc1,72.7%
11,O=C(COC(=O)c1ccc(S(=O)(=O)N2CCc3ccccc3C2)cc1)NC(=O)NCc1ccco1,18.3% (active)
12,O=C(O)CSCc1ccc(C(=O)O)o1,96.9%
13,COc1cccc(-c2nnc(NC(=O)c3ccc(S(=O)(=O)N(CC(C)C)CC(C)C)cc3)o2)c1,13.2% (active)
14,CC(C)OC(=O)CN1C(=O)c2ccccc2C1=O,98%
15,CC1=CC(C)(C)Nc2ccc(OC(=O)C(Cc3ccccc3)N3C(=O)C4CCCCC4C3=O)cc21 (centres undefined),80.3%
16,CS(=O)(=O)Nc1ccc(C(=O)N2CCCC2)cc1,89.1%
17,CCOC(=O)C1=C(CNC2CCCCC2)NC(=O)NC1c1cc(C)ccc1C (centres undefined),80.5%
18,O=C(CSc1nnc(-c2cccnc2)n1CCc1ccccc1)NCc1ccccc1,89.6%
19,Nc1ccc(-c2nnc(-c3ccc(-c4ccccc4)cc3)o2)cc1,55%
20,COc1ccc(CC(=O)Nc2ccc(-c3nnc(-c4ccccc4)o3)cc2)cc1,58.1%
21,COc1ccc(C(=O)N2CC3(C)CC2CC(C)(C)C3)cc1OC (centres undefined),88.7%
22,Cn1c(=O)c2cn(-c3cccc4ccccc34)cc2n(C)c1=O,47.3%
23,COc1ccc(NC(=O)Nc2ccc3nc(C)c(C)nc3c2)cc1,90.7%
24,COC(=O)c1ccccc1Sc1c(/C=N/OCc2ccc(Cl)cc2)c(C(F)(F)F)nn1C,79.2%

row,Compound,viability
1,CCSc1nnc(NC(=O)c2ccc(C)cc2)s1,103%
2,Cc1ccc(OC(=O)c2cc3ccccc3o2)cc1,104%
3,Cc1ccc(-c2noc(CSc3nnnn3-c3ccccc3)n2)cc1,86.2%
4,COc1cc(C2CC(=O)c3cnc(NC(C)=O)nc3C2)cc(OC)c1OC (centres undefined),74%
5,CC(C)CCSc1ncnc2c1oc1nc3c(cc12)COC(C)(C)C3,68.6%
6,Cc1cccc(-n2c(O)c(C=Nc3ccccc3N)c(=O)[nH]c2=O)c1,10% (active)
7,CCCCOc1ccc(C(=O)NCc2ccncc2)cc1,78.5%
8,CCN1C(=O)/C(=C2/Sc3ccc(OC)cc3N2C)SC1=Nc1ccc(C)cc1,66.1%
9,CCCc1nc2ccccc2c(C(=O)OCC(=O)c2ccc3c(c2)NC(=O)CO3)c1CC,43.2%
10,CCn1c(CNC(=O)c2ccccc2)nnc1SCC(=O)N1CCN(c2ccccc2)CC1,90.4%
11,CCCn1c(C)cc(C(=O)COC(=O)c2c(C)nn(-c3ccccc3)c2C)c1C,100%
12,O=C(Cn1nc(C(F)(F)F)c2c1CCC2)NCc1ccc(F)cc1,104%
13,CC(C)c1nc(N2CCOCC2)c(C#N)c2c1COC(C)(C)C2,79.6%
14,COc1ccc(C(C#N)N2N=C(C)CC2(C)C)cc1 (centres undefined),104%
15,c1nnc2c3c4c(sc3ncn12)CCC4,39% (active)
16,CC(C)CC(N=C1NC(C)(C)Cc2ccccc21)C(=O)O (centres undefined),108%
17,COc1ccc(C(=O)Nc2ccc(F)cc2F)cc1,94.2%
18,COCCNc1nc(-n2nc(C)cc2C)nc2sc3c(c12)CCCC3,6.95% (active)
19,CCOC(=O)c1ccc(-n2c(C)nc3c(cnn3-c3ccccc3C)c2=O)cc1,96.7%
20,COc1ccccc1Nc1nc(N)nc(CN(C)C2CCCCC2)n1,87.4%
21,CO/N=C(/CS(=O)(=O)c1ccc(Br)cc1)c1ccc(OC)cc1,31.4% (active)
22,Cc1csc(NC(=O)CN2CCCCCC2)n1,95.1%
